Data on 16 molecules can be found in ChEMBL document CHEMBL3433997, “St. Jude Leishmania screening dataset” (2016).

Molecules are shown by their SMILES.

For the assay, the target named is Hexose transporter 1 (Plasmodium falciparum) (UniProt O97467). Nature of the assay: ST_JUDE_LEISH: Cytotoxicity at 2uM final concentration against transgenic Leishmania Mexicana promastigotes LmPfHT that are glucose transport deficient and complemented with the Plasmodium falciparum hexose transporter. Activity is measured by DNA content using SYBR green in vitro. The class given is functional.
A word on the inhibition: it is the drop in the measured response relative to a control, in per cent. Consider `COc1ccc(-c2cccc(NC(=O)c3cccc(Cl)c3)c2)cc1CN1CCC(O)CC1`, for which the inhibition was 6.33%.
Regarding `Nc1ncc(-c2ccsc2)cc1-c1nc2ccccc2[nH]1`, the inhibition was found to be 6.79%.
For `COc1cccc(CN2CCCC(OC(c3ccccc3)c3ccccc3)C2)c1O` (stereo unspecified) the value was -1.82%; for `c1ccc(CCNc2nc(NCC(c3ccccc3)c3ccccc3)c3nc[nH]c3n2)cc1`, 3.7%; for `COc1cccc(COCC(O)CN(CCc2ccccn2)C(=O)c2ccccc2F)c1` (stereo unspecified), 2.79%.
As to `Cc1cccc(-n2nc(C)c3c2NC(=O)CC3C(=O)c2ccc(Cl)s2)c1` (stereo unspecified), the inhibition stood at 4.4%.
Turning to `Cc1ccccc1C(=O)NC(NC(=S)Nc1ccc([N+](=O)[O-])cc1)C(Cl)(Cl)Cl` (stereo unspecified), the inhibition is -1.37%.
Next, `O=C(/C=C/c1ccc(Cl)c(Cl)c1)NCCCCCN1CCCN(C(=O)Nc2ccc(F)c(F)c2)CC1`: 2.88%; `CNC(=O)c1ccccc1Nc1nc(Nc2ccc(CCN3CCN(C)CC3)cc2)ncc1Cl`: 74.2%.
In the case of `COc1ccc2ccccc2c1CCCCN1CCN(CC(c2ccc(F)cc2)N2CCC2)CC1` (stereo unspecified), the inhibition came out at 3.64%.
Next, `COc1cc(NC(=O)Nc2cccc3ccccc23)c(OC)cc1Cl`: 5.78%; `COc1ccc(C(=O)COc2cccc(/C=C/C(=O)O)c2)cc1OC`: 0.15%.
As for `CN=C(NC)c1cccc(NC(=O)C=Cc2ccc(C=CC(=O)Nc3cccc(C(=NC)NC)c3)cc2)c1`, the inhibition is 2.48%.
Next, `c1ccc(-n2ncc(CNCc3ccc(-c4cccc(-c5nc6ccccc6[nH]5)c4)cc3)n2)cc1`: 1.26%; `O=C(Nc1ccc(Cn2ncc(N3CCNCC3)c(Cl)c2=O)cc1)Nc1ccc(-c2ccccc2)cc1`: 2.78%.
As for `O=C(NCCCCN1CCC(c2ccc3c(c2OCC2COCO2)CCCC3)CC1)c1ccc(-c2ccc(C(F)(F)F)cc2)cc1` (stereo unspecified), the inhibition came to 1.19%.
